A549 tox = counter-screen for Nrf2 inhibitors: cytotoxicity in A549 cells; Potency, µM (doses to about 46 µM), without a hit: at the top dose activity change, negative = cytotoxicity, actives largely listed as inhibitors; A549 ARE-Fluc cells, CellTiter-Fluor viability, 18-24 h; hit rate 0.16% among 390,000; also: % is scaled to controls: 0 for no effect and ±100 for the full control effect
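Cytotoxicity counterscreen: CellTiter-Fluor fluorescence was measured in A549 ARE_Fluc cells after 18-24 h of compound exposure in a concentration series. The subsequent BugLite luminescent read reports ARE-luciferase activity.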
TGFb SMAD3 inh = blocks TGF-b signaling | Potency, µM (titrated, usually from 46.1 µM), for inactives: top-dose activity, negative = inhibition, actives largely listed as inhibitors | hit rate 1.2% among 410,000 | AID 588855 | HepG2 CAGA-GFP TGF-b/SMAD3 reporter, GFP fluorescence, 18 h; TGF-beta stimulated, 500 pg/mL final; also: % is scaled to controls: 0 for no effect and ±100 for the full control effect; nearly all actives have a fitted effect of over 65% in size
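HEPG2 CAGA-GFP, 1000 cells/well; 2 h settle, 37 C; cpd via pin tool; TGF-b 500 pg/mL final; 18 h, 37 C; GFP imaging ex488/em500-530; %Activity normalised to -TGF-b and +DMSO controls; CRC fit, curve class.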
S2 tox = viability counter-screen for ATXN expression inhibitors; hit rate 0.49% among 400,000; Potency, µM (titrated, usually from 56.7 µM), usual class: cytotoxic; S2 cells (HEK-293 line with an ATXN2-luciferase reporter) viability, CellTiter-Fluor protease fluorescence, 24 h; AID 651635; also: nearly all actives have a fitted effect of over 40% in size
HepG2 tox = HepG2 cytotoxicity, counter-screen for TGF-b inhibitors; HepG2 CAGA-GFP viability, ATP luminescence, 18 h; Potency, µM (doses to about 46.1 µM), without a hit: at the highest dose activity change, negative = cytotoxicity, most hits filed as cytotoxic; hit rate 0.76% among 410,000
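CellTiter-Glo luminescence gave cytotoxicity after 18 hours at 37 degrees C. The cells were HepG2 CAGA-GFP in 1% FBS DMEM, stimulated with 500 pg/mL TGF-beta after compound addition. %Activity was normalised to no-cell wells (complete cell-killing) and DMSO (no toxicity), and curves were fitted and classified.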
ATXN2 expr inh = inhibitors of ATXN2 expression. HEK-293 ATXN2-luciferase reporter, luminescence, 24 h. AID 1745845. Potency, µM (titrated, usually from 57 µM), for the others: at the highest dose activity change, negative = inhibition, actives largely listed as inhibitors. hit rate 0.72% among 360,000; also: % is scaled to controls: 0 for no effect and ±100 for the full control effect; nearly all actives have a fitted effect of over 55% in size
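ATXN2-luciferase reporter cells (luciferase flanked by upstream and downstream ATXN2 gene portions) were treated 24 h at 37 °C with compounds at up to 57 uM. SteadyGlo luminescence gave expression; GF-AFC fluorescence gave viability.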
Nrf2 block = blocks Nrf2 signaling | A549 ARE-Fluc reporter, luciferase luminescence, 18-24 h | Potency, µM (highest dose often 46 µM), inactives show at the top dose activity change, negative = inhibition, hits mostly inhibitors | hit rate 2.1% among 360,000 | AID 504444; also: % is scaled to controls: 0 for no effect and ±100 for the full control effect; nearly all actives have a fitted effect of over 60% in size
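A549 ARE_Fluc cells, 5000/well, 5% FBS OPTI-MEM; compounds in dose-response, 18-24 h at 37 °C/5% CO2; CellTiter-Fluor viability read (Ex 405/Em 525), then BugLite luciferase luminescence = Nrf2 activity.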
* = called active by the depositor; i = inactive; ? = inconclusive; . = not tested or not shown; [ ] = dose if it differs, or a comment. An excerpt weighted towards active compounds, which were near 3.8% of everything screened. Calls follow the shape of the dose curve; as a rule, active = well fitted curve in the direction sought with a large enough effect; inconclusive = small, poorly fitted or top-dose-only effect, or another doubt; inactive = no such curve, though single readings can be large; an effect the other way counts as inactive or inconclusive. Potency is read from the fitted curve at half-maximal effect.

SMILES | A549 tox | TGFb SMAD3 inh | S2 tox | HepG2 tox | ATXN2 expr inh | Nrf2 block
O=C(NCc1cccs1)c1ccc(CSc2nc3cccnc3n2Cc2ccc(F)cc2)cc1 | -19.2% | ? | ? | -35.9% | -31.7% | 18.4µM*
O=C(NNc1ncc(C(F)(F)F)cc1Cl)c1ccc(Cl)c(Cl)c1 | 1.3% | -14.4% | i | -6.2% | 0.8% | 3.3%
O=C(NCC1CCCO1)C(c1ccncc1)N(Cc1cccs1)C(=O)Cn1nnc(-c2ccc(F)cc2)n1 (stereo not given) | -6.1% | 5.4% | ? | -2.2% | -19.4% | ?
COc1ccc(CNC(=O)CSCc2ccc(C)cc2)c(OC)c1 | 15.8% | -15.1% | . | -9.5% | . | .
CCc1nnc2sc(-c3ccc(NC(=O)c4ccc5c(c4)OCCO5)cc3)nn12 | -17.2% | -16.7% | i | -9.7% | -21.5% | 2.59µM*
Cc1cccc(OCC(=O)Nc2ccc3c(c2)nc(CCN2CCN(c4ccccn4)CC2)n3C)c1 | -13.6% | -28.7% | ? | -9.0% | 14.1µM* | ?
CCN(CC)c1ccc(/C=N/N2C(=O)c3ccccc3C2=O)c(O)c1 | -9.0% | 10.7% | ? | -9.4% | 15.1% | 5.2%
FC(F)(F)c1cnc(NNC(=S)Nc2ccc(Cl)cc2)c(Cl)c1 | ? | 2.82µM* | ? | -61.6% | ? | 11.6µM*
O=S(=O)(c1ccc(NC(=S)N2CCN(c3ccc(O)cc3)CC2)cc1)N1CCOCC1 | -17.9% | 6.2% | i | 0.3% | -24.7%[11.3 µM] | 11.6µM*
COc1ccc(N2CCc3c(C)nc4c(OC)cc(OC)cc4c32)cc1 | ? | -11.6% | i | -19.7% | -31.8% | -19.9%
Cc1ccc(-n2ncc3c(N4CCN(Cc5ccccc5)CC4)ncnc32)cc1 | 15.0% | 6.1% | i | 6.4% | 13.9% | .
O=C(O)C(Cc1ccnc2ccccc12)=NO | -1.9% | -3.4% | ? | -0.2% | 7.2% | -5.5%
O=C1CC(Cc2ccc(Cl)cc2)C(=O)N1c1ccncc1 (stereo not given) | -4.6% | ? | i | -13.8% | -0.7% | 0.2%
O=C(Nc1nnc(C2CC2)o1)c1ccc(S(=O)(=O)N2CCCCC2)cc1 | -6.4% | ? | i | -41.7% | -21.2% | ?
COc1cc(CN2CCN(CC3CC3)CC2CCO)cc(OC)c1 (stereo not given) | -11.7% | 0.3% | ? | 11.2% | -4.7% | 2.9%
Cc1ccc(-c2nnc(Nc3ccc4c(c3)nc(C)n4C)c3ccccc23)cc1 | ? | ? | ? | -68.3% | -4.7% | 20.6µM*
CCn1ncc([C@@H]2C[C@H]3CN(Cc4cccc(Cl)c4)C(=O)[C@]34CCCN24)c1C | 0.9% | 6.2% | i | -1.8% | 1.1% | 0.6%
Cc1ccc(C(=O)N/C(=C\c2ccc(Br)cc2)c2nc(=S)[nH][nH]2)cc1 | 25.9µM* | ? | . | 12.6µM* | ? | ?
C/C(=N\NC(=O)c1cc(C)nc2ccccc12)c1ccncc1 | -10.2% | 0.0% | i | -4.6% | -6.5% | 13.0%
Cc1cc(C)nc(Nc2nc(C(N)Cc3ccc(F)cc3)cs2)n1 (stereo not given) | . | ? | ? | 12.6µM* | -24.0% | .
CC1CCN(S(=O)(=O)c2ccc(NC(=O)C3CCCCC3C(=O)O)cc2)CC1 (stereo not given) | 1.2% | -13.5% | i | -1.3% | 0.8% | -8.8%
C=C(C)c1nc(Oc2ccccc2)nc(Oc2ccccc2)n1 | 2.1% | 11.2µM* | . | -93.3% | ? | 9.4%
O=C(NCC1CCCO1)c1ccc(NC(=O)c2cccc([N+](=O)[O-])c2)cc1 (stereo not given) | -0.6% | 7.5% | i | 0.8% | -12.7% | -28.7%

Screening data from PubChem BioAssay.
